# Assay results published in article PMC7862700, “An all-to-all approach to the identification of sequence-specific readers for epigenetic DNA modifications on cytosine”.
# Assays:
# Test in all cases: DAPPL (digital affinity profiling via proximity ligation, sequencing); 10 mM Tris-HCl pH 7.5, 50 mM NaCl, 1 mM DTT, 4% glycerol, room temperature, 30 min; GST-TFs on glutathione beads, 16-mer random dsDNA library, 0.1% formaldehyde crosslink after washing; high values mean tight binding
# ELK3 = target: T1, ELK3 (Homo sapiens, UniProt P41970 1-407); conditions: protein: recombinant; tags: N-terminal GST; dsDNA, one strand shown
# T1 sequence: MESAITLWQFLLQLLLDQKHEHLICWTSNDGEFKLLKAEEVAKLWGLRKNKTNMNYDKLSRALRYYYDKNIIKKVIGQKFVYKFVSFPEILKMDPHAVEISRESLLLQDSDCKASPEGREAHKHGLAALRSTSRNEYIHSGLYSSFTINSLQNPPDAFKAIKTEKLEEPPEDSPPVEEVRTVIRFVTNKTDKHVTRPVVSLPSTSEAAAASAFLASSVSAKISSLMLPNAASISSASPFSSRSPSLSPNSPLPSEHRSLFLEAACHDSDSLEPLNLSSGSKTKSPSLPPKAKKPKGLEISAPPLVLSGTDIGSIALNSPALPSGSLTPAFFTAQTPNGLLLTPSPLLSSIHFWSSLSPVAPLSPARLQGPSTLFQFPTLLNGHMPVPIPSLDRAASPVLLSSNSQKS
# Summary of the method: (§1)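 Pools were built from human transcription factors expressed in yeast as GST fusions, captured on glutathione beads and DNA-barcoded, along with a tag-only sample. Incubation with 200 nmole of a 16-mer random double-stranded DNA library lasted 30 min at room temperature in Tris/NaCl/DTT/glycerol buffer, and was followed by washing, 0.1% formaldehyde crosslinking, proximity ligation, PCR amplification and Illumina NextSeq500 sequencing. Binding signal is the quotient of each hexamer's read frequency for a factor and its frequency for the tag-only sample.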
# SPIC = target: T2, SPIC (Homo sapiens, UniProt Q8N5J4 1-248); conditions: protein: recombinant; tags: N-terminal GST; dsDNA, one strand shown
# T2 sequence: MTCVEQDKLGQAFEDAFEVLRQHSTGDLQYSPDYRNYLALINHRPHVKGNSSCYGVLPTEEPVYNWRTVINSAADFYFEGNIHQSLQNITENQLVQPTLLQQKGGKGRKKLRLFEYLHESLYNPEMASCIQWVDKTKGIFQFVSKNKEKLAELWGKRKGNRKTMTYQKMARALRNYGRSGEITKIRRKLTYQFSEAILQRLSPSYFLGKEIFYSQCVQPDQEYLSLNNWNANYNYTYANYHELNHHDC
# Summary of the method: as §1
# ETV2 = target: T3, ETV2 (Homo sapiens, UniProt O00321 1-342); conditions: protein: recombinant; tags: N-terminal GST; dsDNA, one strand shown
# T3 sequence: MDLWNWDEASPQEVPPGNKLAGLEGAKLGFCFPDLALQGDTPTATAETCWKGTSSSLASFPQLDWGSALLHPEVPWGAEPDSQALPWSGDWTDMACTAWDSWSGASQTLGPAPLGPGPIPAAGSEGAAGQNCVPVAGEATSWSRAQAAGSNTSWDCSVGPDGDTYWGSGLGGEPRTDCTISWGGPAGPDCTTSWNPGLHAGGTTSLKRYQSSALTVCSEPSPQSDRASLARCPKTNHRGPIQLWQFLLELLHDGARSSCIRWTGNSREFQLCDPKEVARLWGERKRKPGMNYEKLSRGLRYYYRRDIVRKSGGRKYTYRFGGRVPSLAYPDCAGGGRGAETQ
# Summary of the method: as §1
# ELF5 = target: T4, ELF5 (Homo sapiens, UniProt Q9UKW6-2 1-255); conditions: protein: recombinant; tags: N-terminal GST; dsDNA, one strand shown
# T4 sequence: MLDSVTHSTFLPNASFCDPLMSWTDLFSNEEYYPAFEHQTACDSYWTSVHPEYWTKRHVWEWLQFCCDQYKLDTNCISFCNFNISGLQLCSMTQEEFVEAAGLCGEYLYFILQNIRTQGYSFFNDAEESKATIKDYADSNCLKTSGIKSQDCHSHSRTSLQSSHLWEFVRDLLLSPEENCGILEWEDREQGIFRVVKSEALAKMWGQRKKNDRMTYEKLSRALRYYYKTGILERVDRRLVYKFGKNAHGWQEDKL
# Summary of the method: as §1
# HSF1 = HSF1 (Homo sapiens, UniProt Q00613 1-529); conditions: protein: recombinant; tags: N-terminal GST; chain copies: 3; dsDNA, one strand shown
# Chain of HSF1 (Q00613 whole entry): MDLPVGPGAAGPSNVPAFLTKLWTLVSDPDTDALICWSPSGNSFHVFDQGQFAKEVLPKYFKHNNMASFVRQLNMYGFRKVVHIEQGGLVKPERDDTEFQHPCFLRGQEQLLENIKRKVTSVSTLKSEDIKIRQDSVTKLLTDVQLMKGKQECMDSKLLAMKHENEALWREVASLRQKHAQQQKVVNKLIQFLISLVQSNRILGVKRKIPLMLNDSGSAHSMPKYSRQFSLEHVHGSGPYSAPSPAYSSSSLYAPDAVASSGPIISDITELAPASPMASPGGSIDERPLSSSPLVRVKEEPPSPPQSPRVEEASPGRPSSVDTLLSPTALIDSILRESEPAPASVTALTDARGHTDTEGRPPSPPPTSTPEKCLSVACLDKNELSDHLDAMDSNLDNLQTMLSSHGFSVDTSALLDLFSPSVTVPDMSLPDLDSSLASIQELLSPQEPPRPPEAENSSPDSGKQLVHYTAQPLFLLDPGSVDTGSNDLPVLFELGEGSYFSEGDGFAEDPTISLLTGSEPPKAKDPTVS
# Summary of the method: as §1
# CRX = CRX (Homo sapiens, UniProt O43186 1-299); conditions: protein: recombinant; tags: N-terminal GST; dsDNA, one strand shown
# Chain of CRX (O43186 whole entry): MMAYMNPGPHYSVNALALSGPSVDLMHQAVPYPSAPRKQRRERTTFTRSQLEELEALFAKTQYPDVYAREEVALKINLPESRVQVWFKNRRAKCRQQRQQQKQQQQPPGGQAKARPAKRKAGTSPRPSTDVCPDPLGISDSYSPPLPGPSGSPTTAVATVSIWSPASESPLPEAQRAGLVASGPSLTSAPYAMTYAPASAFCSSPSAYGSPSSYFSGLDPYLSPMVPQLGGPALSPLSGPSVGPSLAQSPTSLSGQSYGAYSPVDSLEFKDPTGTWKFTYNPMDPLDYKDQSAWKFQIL
# Summary of the method: as §1
sequence,measurement,setting,value
AGTGCA,binding signal,ELK3,"1.13 fold enrichment (6-mer frequency, TF over GST control)"
same,binding signal,SPIC,"1.21 fold enrichment (6-mer frequency, TF over GST control)"
same,binding signal,ETV2,"1.04 fold enrichment (6-mer frequency, TF over GST control)"
same,binding signal,ELF5,"1.1 fold enrichment (6-mer frequency, TF over GST control)"
CATAAG,binding signal,HSF1,"1.13 fold enrichment (6-mer frequency, TF over GST control)"
same,binding signal,CRX,"1.42 fold enrichment (6-mer frequency, TF over GST control)"
TGGAAG,binding signal,HSF1,"1.56 fold enrichment (6-mer frequency, TF over GST control)"
same,binding signal,ELF5,"1.07 fold enrichment (6-mer frequency, TF over GST control)"
TGGAAC,binding signal,HSF1,"1.86 fold enrichment (6-mer frequency, TF over GST control)"
CGCGCG,binding signal,ELK3,"1.04 fold enrichment (6-mer frequency, TF over GST control)"
same,binding signal,SPIC,"1.14 fold enrichment (6-mer frequency, TF over GST control)"
same,binding signal,ETV2,"1.05 fold enrichment (6-mer frequency, TF over GST control)"
CGGCTG,binding signal,SPIC,"1.12 fold enrichment (6-mer frequency, TF over GST control)"
GTACGA,binding signal,SPIC,"1.02 fold enrichment (6-mer frequency, TF over GST control)"
same,binding signal,ETV2,"1.07 fold enrichment (6-mer frequency, TF over GST control)"
same,binding signal,ELF5,"1.03 fold enrichment (6-mer frequency, TF over GST control)"
ACTCAG,binding signal,SPIC,"1.11 fold enrichment (6-mer frequency, TF over GST control)"
same,binding signal,ETV2,"1.09 fold enrichment (6-mer frequency, TF over GST control)"
AGCCAC,binding signal,ELK3,"1.11 fold enrichment (6-mer frequency, TF over GST control)"
same,binding signal,SPIC,"1.03 fold enrichment (6-mer frequency, TF over GST control)"
same,binding signal,ETV2,"1.07 fold enrichment (6-mer frequency, TF over GST control)"
CAAACA,binding signal,ELK3,"1.17 fold enrichment (6-mer frequency, TF over GST control)"
same,binding signal,SPIC,"1.14 fold enrichment (6-mer frequency, TF over GST control)"
same,binding signal,ETV2,"1.13 fold enrichment (6-mer frequency, TF over GST control)"
same,binding signal,ELF5,"1.11 fold enrichment (6-mer frequency, TF over GST control)"
CACAGC,binding signal,ELK3,"1.07 fold enrichment (6-mer frequency, TF over GST control)"
same,binding signal,SPIC,"1.1 fold enrichment (6-mer frequency, TF over GST control)"
same,binding signal,ETV2,"1.05 fold enrichment (6-mer frequency, TF over GST control)"
AGTAAA,binding signal,ELK3,"1.06 fold enrichment (6-mer frequency, TF over GST control)"
same,binding signal,HSF1,"1.09 fold enrichment (6-mer frequency, TF over GST control)"
same,binding signal,ELF5,"1.06 fold enrichment (6-mer frequency, TF over GST control)"
TGCAGC,binding signal,ELK3,"1.07 fold enrichment (6-mer frequency, TF over GST control)"
same,binding signal,SPIC,"1.22 fold enrichment (6-mer frequency, TF over GST control)"
same,binding signal,ETV2,"1.12 fold enrichment (6-mer frequency, TF over GST control)"
GTTACC,binding signal,ELK3,"1.08 fold enrichment (6-mer frequency, TF over GST control)"
same,binding signal,SPIC,"1.03 fold enrichment (6-mer frequency, TF over GST control)"
same,binding signal,ELF5,"1.11 fold enrichment (6-mer frequency, TF over GST control)"
GTCTAT,binding signal,ELK3,"1.04 fold enrichment (6-mer frequency, TF over GST control)"
same,binding signal,SPIC,"1.18 fold enrichment (6-mer frequency, TF over GST control)"
same,binding signal,ETV2,"1 fold enrichment (6-mer frequency, TF over GST control)"
same,binding signal,ELF5,"1.08 fold enrichment (6-mer frequency, TF over GST control)"
CGCGCC,binding signal,ELK3,"1.05 fold enrichment (6-mer frequency, TF over GST control)"
same,binding signal,SPIC,"1.23 fold enrichment (6-mer frequency, TF over GST control)"
same,binding signal,ELF5,"1.03 fold enrichment (6-mer frequency, TF over GST control)"
GCCCCG,binding signal,SPIC,"1.13 fold enrichment (6-mer frequency, TF over GST control)"
same,binding signal,ETV2,"1.06 fold enrichment (6-mer frequency, TF over GST control)"
GCGAAA,binding signal,HSF1,"1.26 fold enrichment (6-mer frequency, TF over GST control)"
GCAGCT,binding signal,SPIC,"1.14 fold enrichment (6-mer frequency, TF over GST control)"
same,binding signal,ETV2,"1.06 fold enrichment (6-mer frequency, TF over GST control)"
same,binding signal,CRX,"1 fold enrichment (6-mer frequency, TF over GST control)"
TGGGTG,binding signal,SPIC,"1.03 fold enrichment (6-mer frequency, TF over GST control)"
same,binding signal,ELF5,"1.04 fold enrichment (6-mer frequency, TF over GST control)"
GCTAGA,binding signal,HSF1,"1.96 fold enrichment (6-mer frequency, TF over GST control)"
same,binding signal,CRX,"1.15 fold enrichment (6-mer frequency, TF over GST control)"
ACTGGT,binding signal,ELK3,"1.08 fold enrichment (6-mer frequency, TF over GST control)"
same,binding signal,SPIC,"1.07 fold enrichment (6-mer frequency, TF over GST control)"
same,binding signal,ETV2,"1.08 fold enrichment (6-mer frequency, TF over GST control)"
same,binding signal,ELF5,"1.03 fold enrichment (6-mer frequency, TF over GST control)"
AGCACA,binding signal,ELK3,"1.06 fold enrichment (6-mer frequency, TF over GST control)"
same,binding signal,SPIC,"1.02 fold enrichment (6-mer frequency, TF over GST control)"
same,binding signal,ETV2,"1.12 fold enrichment (6-mer frequency, TF over GST control)"
same,binding signal,ELF5,"1.05 fold enrichment (6-mer frequency, TF over GST control)"
ACGCTC,binding signal,SPIC,"1 fold enrichment (6-mer frequency, TF over GST control)"
same,binding signal,ETV2,"1.02 fold enrichment (6-mer frequency, TF over GST control)"
GGGGCT,binding signal,SPIC,"1.01 fold enrichment (6-mer frequency, TF over GST control)"
same,binding signal,CRX,"1.11 fold enrichment (6-mer frequency, TF over GST control)"
AGTCCC,binding signal,ELK3,"1.01 fold enrichment (6-mer frequency, TF over GST control)"
same,binding signal,SPIC,"1.06 fold enrichment (6-mer frequency, TF over GST control)"
same,binding signal,ELF5,"1.06 fold enrichment (6-mer frequency, TF over GST control)"
AGCTCG,binding signal,ELK3,"1.04 fold enrichment (6-mer frequency, TF over GST control)"
same,binding signal,HSF1,"1.02 fold enrichment (6-mer frequency, TF over GST control)"
same,binding signal,ETV2,"1 fold enrichment (6-mer frequency, TF over GST control)"
TGTTGT,binding signal,ELK3,"1.05 fold enrichment (6-mer frequency, TF over GST control)"
same,binding signal,SPIC,"1.23 fold enrichment (6-mer frequency, TF over GST control)"
same,binding signal,ELF5,"1.05 fold enrichment (6-mer frequency, TF over GST control)"
GTACTG,binding signal,ELK3,"1.08 fold enrichment (6-mer frequency, TF over GST control)"
same,binding signal,SPIC,"1.04 fold enrichment (6-mer frequency, TF over GST control)"
CAGCCC,binding signal,ELK3,"1.11 fold enrichment (6-mer frequency, TF over GST control)"
same,binding signal,SPIC,"1.13 fold enrichment (6-mer frequency, TF over GST control)"
same,binding signal,ETV2,"1.27 fold enrichment (6-mer frequency, TF over GST control)"
same,binding signal,ELF5,"1.01 fold enrichment (6-mer frequency, TF over GST control)"
TCGAAC,binding signal,ELK3,"1.06 fold enrichment (6-mer frequency, TF over GST control)"
same,binding signal,HSF1,"2 fold enrichment (6-mer frequency, TF over GST control)"
same,binding signal,ETV2,"1.03 fold enrichment (6-mer frequency, TF over GST control)"
same,binding signal,CRX,"1.07 fold enrichment (6-mer frequency, TF over GST control)"
same,binding signal,ELF5,"1.04 fold enrichment (6-mer frequency, TF over GST control)"
GAACTG,binding signal,SPIC,"1.26 fold enrichment (6-mer frequency, TF over GST control)"
same,binding signal,ETV2,"1.02 fold enrichment (6-mer frequency, TF over GST control)"
same,binding signal,ELF5,"1.01 fold enrichment (6-mer frequency, TF over GST control)"
GCAATC,binding signal,HSF1,"1.01 fold enrichment (6-mer frequency, TF over GST control)"
same,binding signal,ETV2,"1.05 fold enrichment (6-mer frequency, TF over GST control)"
same,binding signal,CRX,"1 fold enrichment (6-mer frequency, TF over GST control)"
GGCTAT,binding signal,SPIC,"1.03 fold enrichment (6-mer frequency, TF over GST control)"
same,binding signal,ETV2,"1.06 fold enrichment (6-mer frequency, TF over GST control)"
same,binding signal,ELF5,"1.02 fold enrichment (6-mer frequency, TF over GST control)"
AGTCCT,binding signal,ELK3,"1.01 fold enrichment (6-mer frequency, TF over GST control)"
same,binding signal,SPIC,"1.13 fold enrichment (6-mer frequency, TF over GST control)"
same,binding signal,ETV2,"1.02 fold enrichment (6-mer frequency, TF over GST control)"
same,binding signal,ELF5,"1.17 fold enrichment (6-mer frequency, TF over GST control)"
CAGTTC,binding signal,SPIC,"1.17 fold enrichment (6-mer frequency, TF over GST control)"
same,binding signal,ELF5,"1 fold enrichment (6-mer frequency, TF over GST control)"
